Legend:
Assay in all cases: SPOT peptide array binding signal intensity (averaged, normalized) (arbitrary units (background-subtracted, floor 0; scale differs between SH3 domains)); higher = stronger binding of the SH3 domain to the peptide
[1] = molecular target: AgAbp1
Experimental: (§1)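 GST-tagged SH3 domains from S. cerevisiae (Sc), A. gossypii (Ag), C. albicans (Ca) and S. pombe (Sp) were incubated at 10 ug/ml overnight at 4 C on cellulose SPOT membranes carrying 292 synthetic 15-mer peptides mined from the S. cerevisiae proteome (cysteines replaced by serines). Binding was detected with anti-GST antibody, HRP secondary and chemiluminescence, quantified with Genespotter, and reported as normalized spot intensities averaged over biological replicates.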

[2] = molecular target: AgBbc1
Experimental: as §1

[3] = molecular target: AgBem1-D1
Experimental: as §1

[4] = molecular target: AgBzz1-D1
Experimental: as §1

[5] = molecular target: AgBzz1-D2
Experimental: as §1

[6] = molecular target: AgCyk3
Experimental: as §1

[7] = molecular target: AgFus1
Experimental: as §1

[8] = molecular target: AgHof1
Experimental: as §1

[9] = molecular target: AgHse1
Experimental: as §1

[10] = molecular target: AgLsb1
Experimental: as §1

[11] = molecular target: AgLsb4
Experimental: as §1

[12] = molecular target: AgMyo5
Experimental: as §1

[13] = molecular target: AgNbp2
Experimental: as §1

[14] = molecular target: AgRvs167
Experimental: as §1

[15] = molecular target: AgSho1
Experimental: as §1

[16] = molecular target: AgSla1-D1-D2
Experimental: as §1

[17] = molecular target: AgSla1-D3
Experimental: as §1

[18] = molecular target: CaAbp1-D1
Experimental: as §1

[19] = molecular target: CaAbp1-D2
Experimental: as §1

[20] = molecular target: CaBbc1
Experimental: as §1

[21] = molecular target: CaBem1-D1
Experimental: as §1

[22] = molecular target: CaBzz1-D1
Experimental: as §1

[23] = molecular target: CaBzz1-D2
Experimental: as §1

[24] = molecular target: CaCyk3
Experimental: as §1

[25] = molecular target: CaFus1
Experimental: as §1

[26] = molecular target: CaHof1
Experimental: as §1

[27] = molecular target: CaHse1
Experimental: as §1

[28] = molecular target: CaLsb1
Experimental: as §1

[29] = molecular target: CaLsb4
Experimental: as §1

[30] = molecular target: CaMyo5
Experimental: as §1

[31] = molecular target: CaNbp2
Experimental: as §1

[32] = molecular target: CaRvs167
Experimental: as §1

[33] = molecular target: CaRvs167-3
Experimental: as §1

[34] = molecular target: CaSho1
Experimental: as §1

[35] = molecular target: CaSla1-D1-D2
Experimental: as §1

[36] = molecular target: CaSla1-D3
Experimental: as §1

[37] = molecular target: ScAbp1
Experimental: as §1

[38] = molecular target: ScBbc1
Experimental: as §1

[39] = molecular target: ScBem1-D1
Experimental: as §1

[40] = molecular target: ScBzz1-D1
Experimental: as §1

[41] = molecular target: ScBzz1-D2
Experimental: as §1

[42] = molecular target: ScCyk3
Experimental: as §1

[43] = molecular target: ScFus1
Experimental: as §1

[44] = molecular target: ScHof1
Experimental: as §1

[45] = molecular target: ScHse1
Experimental: as §1

[46] = molecular target: ScLsb1
Experimental: as §1

[47] = molecular target: ScLsb2
Experimental: as §1

[48] = molecular target: ScLsb3
Experimental: as §1

[49] = molecular target: ScLsb4
Experimental: as §1

[50] = molecular target: ScMyo3
Experimental: as §1

[51] = molecular target: ScMyo5
Experimental: as §1

[52] = molecular target: ScNbp2
Experimental: as §1

[53] = molecular target: ScPex13
Experimental: as §1

[54] = molecular target: ScRvs167
Experimental: as §1

[55] = molecular target: ScSho1
Experimental: as §1

[56] = molecular target: ScSla1-D1-D2
Experimental: as §1

[57] = molecular target: ScSla1-D3
Experimental: as §1

[58] = molecular target: SpAbp1-D1
Experimental: as §1

[59] = molecular target: SpBbc1
Experimental: as §1

[60] = molecular target: SpBzz1-D1
Experimental: as §1

[61] = molecular target: SpBzz1-D2
Experimental: as §1

[62] = molecular target: SpCyk3
Experimental: as §1

[63] = molecular target: SpHof1
Experimental: as §1

[64] = molecular target: SpHof1-2
Experimental: as §1

[65] = molecular target: SpHof1-3
Experimental: as §1

[66] = molecular target: SpHse1
Experimental: as §1

[67] = molecular target: SpLsb1
Experimental: as §1

[68] = molecular target: SpLsb4
Experimental: as §1

[69] = molecular target: SpMyo1
Experimental: as §1

[70] = molecular target: SpNbp2
Experimental: as §1

[71] = molecular target: SpPex13
Experimental: as §1

[72] = molecular target: SpRvs167
Experimental: as §1

[73] = molecular target: SpSla1-D1-D2
Experimental: as §1

[74] = molecular target: SpSla1-D3
Experimental: as §1

B1: unnamed (peptide)
chain: VRTRRRPPPPPIPST
B1 was tested, and the “SPOT peptide array binding signal intensity” value [1] was 28.5, the “SPOT peptide array binding signal intensity” value [2] was 892 and the “SPOT peptide array binding signal intensity” value [3] was 472. For the same binder, the “SPOT peptide array binding signal intensity” value [4] was 3600, the “SPOT peptide array binding signal intensity” value [5] was 940 and the “SPOT peptide array binding signal intensity” value [6] was 2. The “SPOT peptide array binding signal intensity” value [7] was 30, the “SPOT peptide array binding signal intensity” value [8] was 258 and the “SPOT peptide array binding signal intensity” value [9] was 29. For the same binder, the “SPOT peptide array binding signal intensity” value [10] was 91.8, the “SPOT peptide array binding signal intensity” value [11] was 44.5 and the “SPOT peptide array binding signal intensity” value [12] was 274. The “SPOT peptide array binding signal intensity” value [13] was 840, the “SPOT peptide array binding signal intensity” value [14] was 5.5 and the “SPOT peptide array binding signal intensity” value [15] was ≤ 0. For the same binder, the “SPOT peptide array binding signal intensity” value [16] was 20, the “SPOT peptide array binding signal intensity” value [17] was 346 and the “SPOT peptide array binding signal intensity” value [18] was 61. The “SPOT peptide array binding signal intensity” value [19] was 55, the “SPOT peptide array binding signal intensity” value [20] was 1060 and the “SPOT peptide array binding signal intensity” value [21] was 165. The “SPOT peptide array binding signal intensity” value [22] was 6060, the “SPOT peptide array binding signal intensity” value [23] was 3990 and the “SPOT peptide array binding signal intensity” value [24] was 108. The “SPOT peptide array binding signal intensity” value [25] was 7.5, the “SPOT peptide array binding signal intensity” value [26] was ≤ 0 and the “SPOT peptide array binding signal intensity” value [27] was 13.8. For the same binder, the “SPOT peptide array binding signal intensity” value [28] was ≤ 0, the “SPOT peptide array binding signal intensity” value [29] was 176 and the “SPOT peptide array binding signal intensity” value [30] was 13. The “SPOT peptide array binding signal intensity” value [31] was 610, the “SPOT peptide array binding signal intensity” value [32] was 48.5 and the “SPOT peptide array binding signal intensity” value [33] was 2. For the same binder, the “SPOT peptide array binding signal intensity” value [34] was 25.5, the “SPOT peptide array binding signal intensity” value [35] was 2380 and the “SPOT peptide array binding signal intensity” value [36] was 296. The “SPOT peptide array binding signal intensity” value [37] was 19, the “SPOT peptide array binding signal intensity” value [38] was 358 and the “SPOT peptide array binding signal intensity” value [39] was 46. For the same binder, the “SPOT peptide array binding signal intensity” value [40] was 1430, the “SPOT peptide array binding signal intensity” value [41] was 210 and the “SPOT peptide array binding signal intensity” value [42] was 20.5. For the same binder, the “SPOT peptide array binding signal intensity” value [43] was 10, the “SPOT peptide array binding signal intensity” value [44] was 0.75 and the “SPOT peptide array binding signal intensity” value [45] was 186. The “SPOT peptide array binding signal intensity” value [46] was 96.8, the “SPOT peptide array binding signal intensity” value [47] was 144 and the “SPOT peptide array binding signal intensity” value [48] was 584. The “SPOT peptide array binding signal intensity” value [49] was 23.5, the “SPOT peptide array binding signal intensity” value [50] was 851 and the “SPOT peptide array binding signal intensity” value [51] was 892. The “SPOT peptide array binding signal intensity” value [52] was 1260, the “SPOT peptide array binding signal intensity” value [53] was 269 and the “SPOT peptide array binding signal intensity” value [54] was 624. The “SPOT peptide array binding signal intensity” value [55] was 141, the “SPOT peptide array binding signal intensity” value [56] was 3390 and the “SPOT peptide array binding signal intensity” value [57] was 488. The “SPOT peptide array binding signal intensity” value [58] was 13.5, the “SPOT peptide array binding signal intensity” value [59] was 77.2 and the “SPOT peptide array binding signal intensity” value [60] was 2830. The “SPOT peptide array binding signal intensity” value [61] was 430, the “SPOT peptide array binding signal intensity” value [62] was 2 and the “SPOT peptide array binding signal intensity” value [63] was 248. The “SPOT peptide array binding signal intensity” value [64] was 73, the “SPOT peptide array binding signal intensity” value [65] was 88.2 and the “SPOT peptide array binding signal intensity” value [66] was 42.8. For the same binder, the “SPOT peptide array binding signal intensity” value [67] was 63.5, the “SPOT peptide array binding signal intensity” value [68] was 1370 and the “SPOT peptide array binding signal intensity” value [69] was 1460. The “SPOT peptide array binding signal intensity” value [70] was ≤ 0, the “SPOT peptide array binding signal intensity” value [71] was 30 and the “SPOT peptide array binding signal intensity” value [72] was 265. For the same binder, the “SPOT peptide array binding signal intensity” value [73] was 520 and the “SPOT peptide array binding signal intensity” value [74] was 1.
